High-throughput results deposited in PubChem by National Center for Advancing Translational Sciences (NCATS).
PINK1 expr mod: PINK1 expression modulation. PINK1 immunofluorescence, high-content cytometry, 24 h. Potency, µM (top dose mostly 76.6 µM), most hits filed as activators. 410,000 tested, 0.2% active; active = well fitted activation curve with a large enough effect; inconclusive = small, poorly fitted or top-dose-only effect; cell line not stated here; also: nearly all actives have a fitted effect of over 65% in size
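Measures PINK1 amount and localization on or inside mitochondria by immunofluorescence. Stable cells get compounds at 5 concentrations for 24 hours before fixation and staining; CCCP controls included.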
TSG101-PTAP inh: blocks PTAP/TSG101 interaction to inhibit HIV-1 budding; Q99816; Fluorescence polarization, FITC-PTAP peptide / Tsg101 binding; Potency, µM (doses to about 115 µM), hits mostly inhibitors; 340,000 tested, under 10 active; AID 493005; active = well fitted inhibition curve with a large enough effect in the main read-out, with a control signal flat, not every such curve was filed as active; inconclusive = small, poorly fitted or top-dose-only effect, or effect the other way, or a change in a side signal; inactive = no such curve, though single readings can be large or run the other way
Target sequence (Q99816 whole entry, looked up): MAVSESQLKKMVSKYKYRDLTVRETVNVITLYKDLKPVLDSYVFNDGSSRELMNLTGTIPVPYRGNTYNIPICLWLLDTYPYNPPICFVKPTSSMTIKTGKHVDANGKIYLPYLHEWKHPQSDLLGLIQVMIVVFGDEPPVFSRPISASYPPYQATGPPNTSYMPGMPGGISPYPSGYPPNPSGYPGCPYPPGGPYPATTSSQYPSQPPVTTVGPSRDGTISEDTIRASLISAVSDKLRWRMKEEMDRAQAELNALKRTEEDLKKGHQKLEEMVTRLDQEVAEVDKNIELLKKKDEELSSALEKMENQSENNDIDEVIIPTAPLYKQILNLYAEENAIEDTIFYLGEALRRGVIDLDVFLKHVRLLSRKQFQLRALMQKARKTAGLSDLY
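Fluorescence polarization binding of Tsg101 binding domain (10 uM final) to FITC-labeled PTAP peptide (50 nM final) in HEPES pH 7.5 buffer with NaCl, Tween 20, EDTA, TCEP. Compounds added before peptide; binding 20 min at RT.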
KB-V1 cytotox: KB-V1 MDR subline cytotoxicity; KB-V1 MDR cells viability, CellTiter-Glo, 72 h; Potency, µM (highest dose often 46.1 µM), hits mostly cytotoxic; 400,000 tested, 3.4% active; also: nearly all actives have a fitted effect of over 60% in size
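KB-V1 cells (P-gp-expressing MDR subline of KB-3-1) in phenol-red-free DMEM with 10% FBS were exposed to library compounds over a concentration series for 72 h at 37 degrees C. Viability read by CellTiter-Glo luminescence; concentration-effect curves fitted after normalization.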
SW480 rerep: DNA re-replication induction in SW480 cells. SW480 DNA re-replication, Hoechst DNA content imaging, 48 h. Potency, µM (series often up to 46.1 µM), actives largely listed as activators. 340,000 tested, 1.8% active. AID 624297; also: nearly all actives have a fitted effect of over 55% in size
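250 cells/well; 23 nL cpd via pin tool; 48 hr, 37 C, 5% CO2; Hoechst 40 min; imager read of total nuclear intensity, ex 405/em 500-530 nm.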
MCF10A rerep: induces DNA re-replication in MCF 10a normal breast cells; 350,000 tested, 2.9% active; AID 624296; Potency, µM (highest dose often 46.1 µM), hits mostly activators; MCF 10A DNA re-replication, Hoechst nuclear intensity, 48 h; also: nearly all actives have a fitted effect of over 50% in size
KB-3-1 cytotox: kills parental KB-3-1 adenocarcinoma cells. KB-3-1 viability, CellTiter-Glo ATP luminescence, 72 h. Potency, µM (titrated, usually from 46.1 µM), actives largely listed as cytotoxic. 400,000 tested, 1.4% active. AID 1347075; also: nearly all actives have a fitted effect of over 60% in size
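Parental KB-3-1 viability, qHTS format: 72 h compound exposure, 37 °C; CellTiter-Glo; media-only wells and DMSO plates as controls; concentration-effect fits on corrected data.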
Hits are given with their value; n = inactive; u = inconclusive; x = no result shown; [ ] = another dose, or the depositor's remark. Only some compounds are listed: those with a hit (about 6.8% of all), similar ones and a draw of the others. Unless noted, calls follow the shape of the dose curve; as a rule, active = well fitted curve in the direction sought with a large enough effect; inconclusive = small, poorly fitted or top-dose-only effect, or another doubt; inactive = no such curve, though single readings can be large; an effect the other way counts as inactive or inconclusive.

SMILES | PINK1 expr mod | TSG101-PTAP inh | KB-V1 cytotox | SW480 rerep | MCF10A rerep | KB-3-1 cytotox
O=C(CI)c1ccc(Cl)cc1 | n | x | n | x | x | n
Cc1[nH]c2ccc(OC(F)(F)F)cc2c1CCNCc1cccc([N+](=O)[O-])c1 | n | n | u | u | u | u
COP(=O)(OC)c1nc(-c2cccc3ccccc23)oc1N1CCCCC1 | n | n | n | u | 21µM | n
COC(=O)C(C)Oc1cc(C)cc2oc(=O)c3c(c12)CCCC3 (stereo not drawn) | n | n | n | n | n | n
CCC(=NCCOc1ccc(Cl)cc1)c1c(O)n(C)c(=O)n(C)c1=O | n | n | 18µM | n | n | u
CC(=O)OC1C(O)C(C)OC(OC2C(OC(=O)C3CCC4C(C3)OC3(CC(OC(=O)/C=C/c5ccccc5)C(C)CO3)C43CO3)OC(C)C(O)C2OC(C)=O)C1O (stereo not drawn) | n | n | u | 0.21µM | u | 0.18µM
O=[N+]([O-])/C=C/c1c(Cl)cccc1Cl | n | n | u | 6.5µM | 3.7µM | u
CCOC(=O)[C@]12Cc3ccccc3[C@H]1N(C)C(=O)c1cc(OC)ccc12 | n | x | 7.3µM | x | x | 9.2µM
CC(=NCc1ccc2c(c1)OCO2)c1c(O)n(C)c(=O)n(C)c1=O | n | n | 21µM | n | u | 8.2µM
Cc1cc(C)cc(N2C(=O)NC(=O)/C(=C\c3cccn3-c3ccccc3)C2=O)c1 | n | n | 18µM | u | u | u
CN(Cc1ccccc1)C(=O)c1cccc(NC(=O)Cc2ccc([N+](=O)[O-])cc2)c1 | n | n | n | n | u | n
C[C@H]1COC(=O)[C@@H](Cc2ccc(F)cc2)CC/C=C/C[C@@H](CC(=O)N(CCO)Cc2ccccc2)C(=O)N1 | n | n | u | n | n | n
COc1cc2c(cc1OC)C(C(=O)N1CCC3(CC1)OCCO3)C(c1ccccc1F)N(C)C2=O (stereo not drawn) | n | n | n | n | u | n
CC(O)C1C=CC=CC(=O)OC2CC3OC4C5OC5(C)CCC4(COC(=O)C4OC4(C)C(O)CO1)C2(C)C31CO1 (stereo not drawn) | n | n | 10.3µM | 0.461µM | 0.146µM | 0.206µM
COc1ccc2[nH]c(C)c(CCNCc3cccnc3)c2c1 | n | n | n | n | n | n
COc1ccc(CC2NCC(O)C2OC(C)=O)cc1 (stereo not drawn) | n | n | 0.18µM | n | u | 0.18µM
COc1ccc(C2C=C(c3ccccc3)Nc3nc(NC(=O)/C=C/c4ccccc4Cl)nn32)cc1 (stereo not drawn) | u | x | n | x | x | u
CCOC(=O)C(C)Oc1cc(C)cc2oc(=O)c3c(c12)CCCC3 (stereo not drawn) | n | n | 10µM | n | u | n
CCCCn1c(O)c(C(C)=NCc2ccc3c(c2)OCO3)c(=O)[nH]c1=O | n | n | u | n | n | n
Oc1c(Cl)c(Cl)c(Cl)c(Cl)c1Cl | u | n | u | n | 8.2µM | n
CCOC(=O)[C@]12Cc3c(cc(OC)c(OC)c3OC)[C@H]1N(C)C(=O)c1cc(OC)ccc12 | n | x | 3.7µM | x | x | 2.9µM
CN1Cc2c(ccc3c2OCO3)C2C(O)Cc3cc4c(cc3C21)OCO4 (stereo not drawn) | n | x | x | x | x | x
Cc1cc(-c2ccccc2)cc(-c2ccccc2)[n+]1CCc1ccccc1 | u | n | n | n | u | u
CC(C)Oc1ccc(CNC(=O)Oc2ccccc2)cc1 | n | n | n | u | 11.6µM | u
COc1ccc(-[n+]2c(-c3ccccc3)cc(-c3ccccc3)cc2-c2ccccc2)cc1 | 15.8µM | n | n | u | u | 7.31µM
SMILES | PINK1 expr mod | TSG101-PTAP inh | KB-V1 cytotox | SW480 rerep | MCF10A rerep | KB-3-1 cytotox
O=C1NC(=O)N(Cc2ccco2)C(=O)/C1=C\c1cccn1CCOc1ccc(Cl)cc1 | n | n | n | n | u | n
O=c1[nH]c(=S)n(-c2ccc(Cl)cc2)c(O)c1C=Nc1ccc(N2CCOCC2)cc1 | n | n | n | n | n | n
CN1CCN(c2ncnc3nc[nH]c23)CC1 | n | n | n | n | 0.259µM | n
CCOC(=O)[C@]12Cc3cc(OC)ccc3[C@H]1N(Cc1ccccc1)C(=O)c1cc(F)c(F)cc12 | n | n | u | n[9.22 µM] | u | u
CCN1c2nc3ccccn3c(=O)c2CC2(C(=O)N(C)C(=O)N(C)C2=O)C1C (stereo not drawn) | n | n | 16.4µM | n | n | n
C[C@H]1O[C@H](O[C@H]2[C@H](O)[C@@H](O)[C@@H](O)[C@H](O)[C@@H]2O)[C@@H](N)C[C@@H]1NC(=N)C(=O)O | n | x | x | x | x | x
COc1ccc(-c2nc(CN3C(=O)CN=C(c4ccccc4)c4cc(Cl)ccc43)c(C)o2)cc1 | n | x | u | x | x | n
CCCCCCCSc1cc(OC)c(CCNC)cc1OC | n | n | 18.4µM | u | u | u
Cc1[nH]c2ccc(OC(F)(F)F)cc2c1CCNCc1ccc(Cl)cc1 | n | n | u | 16µM | u | u
C[C@]12CCC(=O)C[C@@H]1CC[C@@H]1[C@@H]2CC[C@]2(C)[C@@H](O)CC[C@@H]12 | n | n | 16.4µM | n | n | n
C1=NCCc2c1[nH]c1ccccc21 | n | n | 16µM | 4.1µM | 16µM | u
COc1ccc(C)cc1NC(=O)c1cccn(Cc2cccc([N+](=O)[O-])c2)c1=O | n | x | n | x | x | n
C[C@@]12C=CC(=O)C=C1CCC1C2CC[C@]2(C)C(=O)CCC12 (stereo partly drawn) | n | x | x | x | x | x
CN1CCN(c2nc(Cl)ncc2F)CC1 | n | n | n | n[1.84 µM] | n | n
O=C1CN=C(c2ccccc2Cl)c2cc(Cl)ccc2N1Cc1cccc(Cl)c1 | n | x | 15µM | x | x | u
COC(=O)c1sccc1NC(=O)c1ccc(C#N)cc1 | n | n | n | u | n | n
O=C(c1ccco1)N1CCN(C(=O)c2ccc(COc3ccc(Cl)cc3Cl)o2)CC1 | n | n | u | n | 20.6µM | n
Fc1ccccc1CNCCc1c[nH]c2ccccc12 | n | n | n | u | n | n
CN1CC[C@@]2(C)c3cc(O)ccc3N(C)C12 (stereo partly drawn) | n | x | u | x | x | u
CCOC(=O)C(O)(c1ccc(NC(=S)NC(=O)c2ccc(Cl)cc2Cl)cc1)C(F)(F)F (stereo not drawn) | u | n | u | u | u | n
CCC(=NCc1cc(OC)cc(OC)c1)c1c(O)n(C)c(=O)n(C)c1=O | n | n | 7.3µM | n | n | u
CCc1ccc(N2C(=O)NC(=O)/C(=C/c3cccn3CCOc3ccc(C(C)CC)cc3)C2=O)cc1 (stereo not drawn) | n | n | n | 13µM | 13µM | n
Cc1ccc(N2CCN(C(=O)c3cn(CC4CCCCC4)nn3)C(C)C2)cc1 (stereo not drawn) | n | n | u | n | 20.6µM | n
O=c1c2cc(N3CCOCC3)ccc2[nH]c(=S)n1Cc1ccc(Cl)cc1 | n | n | 21µM | n | 2.6µM | n
